Test results: article PMC5540273 (PLoS ONE, 2017)

Tests used:
[1] = system: CDKL3
[2] = system: CDKL5
[3] = system: CIT
[4] = system: CLK1
[5] = system: CLK2
[6] = system: CLK4
[7] = system: CSNK1G1
[8] = system: DAPK1
[9] = system: CSNK1A1
[10] = system: CSNK1D
[11] = system: CSNK1E
[12] = system: CSF1R
[13] = system: DAPK2
[14] = system: CLK3
[15] = system: CSNK1G3
[16] = system: T1, DCAMKL2
T1 construct: gene DCLK2
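Further: kd values determined as follow-up on hits from a single-replicate KINOMEscan panel screen.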

`CS(=O)(=O)CCNCc1nc(-c2ccc3ncnc(Nc4ccc5c(cnn5Cc5ccccc5)c4)c3c2)cs1.Cl.Cl` [GW569716] was tested. Which Kd [1] did it give?
The Kd was over 10000 nM.

How did the Kd [1] turn out when `Cn1cncc1C(=O)NC1CCN(c2ccnc(Nc3ccc(F)cc3)n2)C1` (stereo not shown) [GSK1379717] was run?
The Kd was over 10000 nM.

With `COc1ccc(Nc2nccc(N3CCC(NC(=O)C(C)c4ccc(Cl)cc4)CC3)n2)cc1` (stereo not shown) [GSK1379812] as the compound, how does the Kd [2] read?
The Kd was over 10000 nM.

How did the Kd [2] turn out when `O=C(Nc1n[nH]c2nc(-c3ccco3)c(Br)cc12)C1CCN(Cc2ccccc2)C1.O=C(O)[C@H](O)[C@@H](O)C(=O)O` (stereo not shown) [SB-742034] was run?
The Kd was 1100 nM.

How did the Kd [3] turn out when `Cc1ccc(NC(=O)Nc2ccc(Cl)c(C(F)(F)F)c2)cc1-c1ccc(C(=O)Nc2ccncc2)cc1` [GSK1398470] was run?
The Kd was 380 nM.

Which Kd [4] does the source give for `CNc1cc(-c2ccc3c(N)n[nH]c3c2)nc(N)n1` [GSK2224810] here?
Its Kd is 330 nM.

And the Kd [5]?
Its Kd is 410 nM.

And the Kd [6]?
The Kd was 140 nM.

How did the Kd [7] turn out when `COc1cccc(C2=C(Nc3cc(Cl)c(O)c(Cl)c3)C(=O)NC2=O)c1` [SB-390767] was run?
Its Kd is over 10000 nM.

How did the Kd [8] turn out when `Cn1cnc2c(N)ncnc21` [SKF-97623] was run?
Its Kd is over 10000 nM.

`NS(=O)(=O)c1cccc(N/C=C2\C(=O)Nc3ccc(S(=O)(=O)Cc4c(Cl)cccc4Cl)cc32)c1` [GSK398099] was tested. Which Kd [8] did it give?
Its Kd is over 10000 nM.

Which Kd [3] does the source give for `Fc1ccc(-c2nc[nH]c2-c2ccncc2)cc1` [SB-217360] here?
Its Kd is 310 nM.

And the Kd [9]?
The Kd was 87 nM.

And the Kd [10]?
The Kd was 41 nM.

And the Kd [11]?
The Kd was 140 nM.

With `Cl.Cl.Cl.N#Cc1ccc(CCNc2nccc(-c3cccc(CN4CCNCC4)c3)n2)cc1` [GSK2137462] as the compound, how does the Kd [3] read?
The Kd was 8600 nM.

For `Cc1ccc(NC(=O)Nc2ccccc2)cc1-c1ccc(C(=O)Nc2ccncc2)cc1` [GSK1398471], which Kd [3] is on record?
Its Kd is 540 nM.

And the Kd [12]?
The Kd was 3300 nM.

With `CC[C@@H]1CO[C@H](C(=O)Nc2ccccc2)CN1c1cc(-c2ccc3c(N)n[nH]c3c2)nc(NC)n1` [GSK2376236] as the compound, how does the Kd [3] read?
Its Kd is 200 nM.

Which Kd [3] does the source give for `Cc1ccc(NC(=O)Nc2ccccc2F)cc1-c1ccc(C(=O)Nc2ccncc2)cc1` [GSK1398477] here?
The Kd was 570 nM.

What about the Kd [12] of the same compound?
The Kd was 2600 nM.

For `CNc1nc(-c2ccc3c(N)n[nH]c3c2)cc(N2C[C@@H](C(=O)Nc3ccccc3)CC[C@H]2C)n1` [GSK2298859], which Kd [3] is on record?
Its Kd is 500 nM.

Which Kd [3] does the source give for `Nc1nccc(-c2c(-c3ccc(F)cc3)ncn2C2CCN(Cc3ccccc3)CC2)n1` [SB-219980] here?
The Kd was 130 nM.

What about the Kd [9] of the same compound?
The Kd was 41 nM.

And the Kd [10]?
The Kd was 7.5 nM.

What about the Kd [11] of the same compound?
Its Kd is 24 nM.

`c1ccc(-c2ccnc3[nH]ccc23)cc1` [SB-693578] was tested. Which Kd [7] did it give?
Its Kd is over 10000 nM.

How did the Kd [4] turn out when `COc1ccc(CSc2nnc(-c3ccc4ncsc4c3)o2)cc1C(F)(F)F` was run?
Its Kd is 170 nM.

And the Kd [6]?
The Kd was 1100 nM.

Which Kd [5] does the source give for `COC(=O)c1cccc(NC(=O)NC2CCN(c3ccnc(Nc4ccc(OC)cc4)n3)C2)c1` (stereo not shown) [GSK1379746] here?
The Kd was over 10000 nM.

What does the source list for `Cc1nccc(-c2c(-c3ccc(F)cc3)ncn2CCCN2CCOCC2)n1.Cl` [SB-282975]?
Kd [10]: 75 nM; Kd [11]: 460 nM; Kd [13]: > 10000 nM

What does the source list for `Cc1ccc(NC(=O)c2ccc(Cl)cc2)cc1-c1ccc(C(=O)Nc2ccncc2)cc1` [GSK1398467]?
Kd [5]: > 10000 nM; Kd [12]: 880 nM

For `Fc1ccc(-c2nc3n(c2-c2ccncc2)CCS3)cc1` [GI98581], which Kd [3] is on record?
The Kd was 760 nM.

What about the Kd [9] of the same compound?
The Kd was 260 nM.

What about the Kd [10] of the same compound?
The Kd was 83 nM.

And the Kd [11]?
The Kd was 180 nM.

Which results are given for `Cc1ccc(NC(=O)Nc2ccc(Cl)cc2)cc1-c1ccc(C(=O)Nc2ccncc2)cc1` [GSK1398472]?
Kd [3]: 430 nM; Kd [12]: 6700 nM

Which results are given for `CCCCc1nn2ncccc2c1-c1ccnc(NC2CC2)n1` [GW684374]?
Kd [14]: > 10000 nM; Kd [10]: 480 nM; Kd [11]: 2900 nM

What does the source list for `Cc1cccc2c(-c3ccncn3)c(-c3ccc(F)cc3)nn12` [GW515532]?
Kd [3]: 2500 nM; Kd [4]: > 10000 nM; Kd [14]: > 10000 nM; Kd [10]: 1200 nM; Kd [11]: 3400 nM; Kd [15]: > 10000 nM

How did the Kd [10] turn out when `COC(=O)C(NC(=O)NC1CCN(c2ccnc(Nc3ccc(F)cc3)n2)C1)c1ccccc1` (stereo not shown) [GSK1379712] was run?
The Kd was over 10000 nM.

With `COc1ccc(CSc2nnc(-c3ccc4c(c3)CCO4)o2)cc1` as the compound, how does the Kd [6] read?
Its Kd is 1300 nM.

For `CC(=O)c1c(C)c2cnc(Nc3ccn(C)n3)nc2n(C2CCCC2)c1=O`, which Kd [16] is on record?
Its Kd is over 10000 nM.

With `CC(=O)c1c(C)c2cnc(Nc3ccc(N4CCNCC4)cn3)nc2n(C2CCCC2)c1=O` as the compound, how does the Kd [14] read?
The Kd was over 10000 nM.

And the Kd [11]?
Its Kd is over 10000 nM.

With `O=C1NC(=O)C(c2ccc(Cl)cc2)=C1Nc1cccc(Cl)c1` [SB-317651] as the compound, how does the Kd [4] read?
Its Kd is 4400 nM.

What about the Kd [15] of the same compound?
Its Kd is over 10000 nM.

What does the source list for `Fc1ccc(-c2nn3cccc(F)c3c2-c2ccncc2)cc1` [GW475620]?
Kd [3]: 310 nM; Kd [10]: 77 nM; Kd [11]: 220 nM

Which results are given for `COc1cccc(NC(=O)Nc2ccc(C)c(-c3ccc(C(=O)Nc4ccncc4)cc3)c2)c1` [GSK1398474]?
Kd [3]: 280 nM; Kd [12]: 3300 nM

Which Kd [4] does the source give for `CNCc1ccc2nc(NC(=O)c3ccc(C(C)(C)C)cc3)cn2c1` here?
The Kd was 7500 nM.

And the Kd [15]?
The Kd was over 10000 nM.

How did the Kd [4] turn out when `COc1ccc(CSc2nnc(-c3ccc4nccn4c3)o2)cc1C(F)(F)F` was run?
Its Kd is 70 nM.

And the Kd [5]?
Its Kd is 150 nM.

And the Kd [6]?
Its Kd is 130 nM.
